KB-3-1 cytotox: KB-3-1 parental cell cytotoxicity; KB-3-1 viability, CellTiter-Glo ATP luminescence, 72 h; Potency, µM (top dose mostly 46.1 µM), hits mostly cytotoxic; hit rate 1.4% among 400,000; note: % is set by controls: 0 for no effect and ±100 for the full control effect; nearly all actives have a fitted effect of over 60% in size
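Multi-concentration cytotoxicity screen in KB-3-1 cells grown in DMEM lacking phenol red with 10% FBS. After 72 h at 37 °C with compound, ATP-dependent luminescence was recorded.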
MCF10A rerep: DNA re-replication induction in MCF 10a cells | MCF 10A DNA re-replication, Hoechst nuclear intensity, 48 h | Potency, µM (top dose mostly 46.1 µM), for the others: at the highest dose activity, positive = re-replication, most hits filed as activators | hit rate 2.9% among 350,000 | AID 624296; note: % of control where 0% means no effect; nearly all actives have a fitted effect of over 50% in size
SW480 rerep: induces DNA re-replication in SW480 colon adenocarcinoma cells. SW480 DNA re-replication, Hoechst DNA content imaging, 48 h. Potency, µM (series often up to 46.1 µM), without a hit: at the highest dose re-replication activation, usual class: activators. hit rate 1.8% among 340,000; note: % of control where 0% means no effect; nearly all actives have a fitted effect of over 55% in size
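Treated cells incubate 48 hr (37 C, 5% CO2), are stained 40 min with Hoechst, and nuclear fluorescence is enumerated; a rise in nuclei with high DNA signal marks re-replication.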
KB-V1 cytotox: kills drug-selected multidrug resistant KB-V1 cells; KB-V1 MDR cells viability, CellTiter-Glo, 72 h; Potency, µM (doses to about 46.1 µM), most hits filed as cytotoxic; hit rate 3.4% among 400,000; note: % is set by controls: 0 for no effect and ±100 for the full control effect; nearly all actives have a fitted effect of over 60% in size
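qHTS viability screen in drug-selected KB-V1 MDR cells: 72 h compound treatment at 37 degrees C, ATP luminescence end point.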
HT1080-NT tox: kills 2HG-producing HT-1080-NT fibrosarcoma cells | Potency, µM (titrated, usually from 46.1 µM), for inactives: at the top dose activity, negative = less viability, actives largely listed as cytotoxic | HT-1080-NT fibrosarcoma viability, CellTiter-Glo ATP luminescence, 48 h | hit rate 1.6% among 360,000;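 note: NT is the 2HG producing partner of a matched IDH1 knockdown line; 0% = DMSO-treated cells and -100% = media-only wells without cells; nearly all actives have a fitted effect of over 55% in size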
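Viability of the 2HG-overproducing fibrosarcoma line after 48 hours of compound exposure at 37 degrees C was determined by luminescence with CellTiter-Glo, and concentration-effect curves were then fitted and categorized.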
HT1080 IDH1KD tx: toxicity to HT-1080 IDH1 knockdown cells (counter line); HT-1080 IDH1 knockdown viability, ATP luminescence, 48 h; hit rate 2% among 360,000; Potency, µM (series often up to 46.1 µM), without a hit: at the top dose activity, negative = toxicity, hits mostly cytotoxic;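 note: 0% = DMSO wells and -100% = cell-free medium wells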
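Knockdown cells (IDH1KD HT-1080) received compounds 2 h after plating at 750 cells/well and were kept 48 h at 37 °C in 5% FBS RPMI. A CellTiter-Glo luminescence read gave % activity for curve fitting.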
* marks the source's active call; other numbers are inactive results; [ ] = dose if it differs, or a comment. Compounds with a hit are over-represented: about 7.9% of the library has one in this group of screens. Calls come from the whole dose curve; as a rule, active = well fitted curve in the direction sought with a large enough effect; inconclusive = small, poorly fitted or top-dose-only effect, or another doubt; inactive = no such curve, though single readings can be large; an effect the other way counts as inactive or inconclusive. Potency is the fitted concentration of half-maximal effect.

CCN(Cc1ccccc1)Cc1ccc(OCc2ccccc2)cc1 was read as KB-3-1 cytotox inactive, MCF10A rerep 0%, SW480 rerep 0%, KB-V1 cytotox inactive, HT1080-NT tox -1% and HT1080 IDH1KD tx 0%.
O=C(N/N=C/c1ccc(C(=O)O)cc1)C1=NNC(c2ccccc2)(c2ccccc2)C1 was read as KB-3-1 cytotox inactive, MCF10A rerep -2%, SW480 rerep -74%, KB-V1 cytotox inactive, HT1080-NT tox 4% and HT1080 IDH1KD tx -1%.
Cc1nc2ccc(S(=O)(=O)Nc3cc(-c4nc5cccnc5s4)ccc3C)cc2s1 was read as KB-3-1 cytotox inconclusive, MCF10A rerep 0.82µM*, SW480 rerep 23µM*, KB-V1 cytotox inconclusive, HT1080-NT tox inconclusive and HT1080 IDH1KD tx inconclusive.
`CN(C)c1ccc(/C=C2\CCC/C(=C\c3ccccc3)C2=O)cc1` gave KB-3-1 cytotox inactive, MCF10A rerep 18µM*, SW480 rerep 15%, KB-V1 cytotox 18µM*, HT1080-NT tox 12% and HT1080 IDH1KD tx 12%.
`CC(=O)Nc1ccc(Nc2cc(C)nc3c(-c4ccccc4)c(C)nn23)cc1` gave KB-3-1 cytotox inactive, MCF10A rerep -7%, SW480 rerep -8%, KB-V1 cytotox inactive, HT1080-NT tox -8% and HT1080 IDH1KD tx -22%.
`CCOC(=O)NC(=O)CSc1nnnn1-c1ccc(Cl)cc1` gave KB-3-1 cytotox inactive, MCF10A rerep 1.8µM*, SW480 rerep 5.2µM*, KB-V1 cytotox inactive, HT1080-NT tox 11% and HT1080 IDH1KD tx 0%.
`CC12CCC(C(=O)NCc3ccc(F)cc3)(OC1=O)C2(C)C` (centres undefined) gave KB-3-1 cytotox inactive, MCF10A rerep -4%, SW480 rerep -8%, KB-V1 cytotox inactive, HT1080-NT tox 6% and HT1080 IDH1KD tx 13%.
O=C(NNC1CC(c2ccccc2)=NN1C(=O)c1ccccc1)c1ccccc1 (centres undefined) was read as KB-3-1 cytotox inactive, MCF10A rerep 3%, SW480 rerep 6%, KB-V1 cytotox inconclusive, HT1080-NT tox -7% and HT1080 IDH1KD tx -10%.
`O=C1c2cccc3c(N4CCCCC4)ccc(c23)C(=O)N1c1ccccc1O` gave KB-3-1 cytotox inactive, MCF10A rerep 5.8µM*, SW480 rerep 18µM*, KB-V1 cytotox inactive, HT1080-NT tox -10% and HT1080 IDH1KD tx -8%.
For O=C(COc1ccccc1Cl)N1CCN(c2ccc([N+](=O)[O-])c(N3CCCCC3)c2)CC1 the results were KB-3-1 cytotox inactive, MCF10A rerep -3%, SW480 rerep -7%, KB-V1 cytotox 21µM*, HT1080-NT tox -2% and HT1080 IDH1KD tx 18%.
`Cc1ccc(C(=O)Nc2cccc(OCc3cc(=O)n4c5c(sc4n3)CCCC5)c2)cc1` gave KB-3-1 cytotox inactive and KB-V1 cytotox inactive.
CC1=C(C(=O)OCc2ccccc2)C(c2cccc([N+](=O)[O-])c2)NC(=O)N1 (centres undefined) was read as KB-3-1 cytotox inactive, MCF10A rerep 2%, SW480 rerep -10%, KB-V1 cytotox inactive, HT1080-NT tox 7% and HT1080 IDH1KD tx -1%.
For CCOC(=S)SCC(=O)Nc1ncc(C)s1 the results were KB-3-1 cytotox inactive, MCF10A rerep inconclusive, SW480 rerep inconclusive, KB-V1 cytotox inactive, HT1080-NT tox inconclusive and HT1080 IDH1KD tx 18µM*.
`CC(C)Oc1cc(F)ccc1-c1cc(C(=O)Nc2cccc(C(F)(F)F)c2)[nH]n1` gave KB-3-1 cytotox inconclusive, KB-V1 cytotox inconclusive, HT1080-NT tox 16µM* and HT1080 IDH1KD tx inconclusive.
For CN(C)S(=O)(=O)c1ccc(C(=O)Oc2cc(=O)[nH]c3ccccc23)cc1 the results were KB-3-1 cytotox inactive, MCF10A rerep 6.5µM*, SW480 rerep 4%, KB-V1 cytotox inactive, HT1080-NT tox -15% and HT1080 IDH1KD tx -3%.
For CCCCCc1c(-c2cccc(OC)c2)ncn1CCc1ccccc1OC the results were KB-3-1 cytotox inconclusive, KB-V1 cytotox 16µM*, HT1080-NT tox 21µM* and HT1080 IDH1KD tx inconclusive.
CCOc1cc(S(=O)(=O)Nc2ccccn2)ccc1F was read as KB-3-1 cytotox inactive, MCF10A rerep -3%, SW480 rerep -7%, KB-V1 cytotox inconclusive, HT1080-NT tox 16% and HT1080 IDH1KD tx 17%.
For O=C(O)c1ccc(N/N=C/c2ccc(-c3cccc(Cl)c3)o2)cc1 the results were KB-3-1 cytotox inconclusive, MCF10A rerep inconclusive, SW480 rerep 21µM*, KB-V1 cytotox inactive, HT1080-NT tox 10µM* and HT1080 IDH1KD tx 16µM*.
Screening CCOC(=O)C1=C(c2ccccc2)NC(=S)NC1c1cccc([N+](=O)[O-])c1 (centres undefined) returned KB-3-1 cytotox inactive, MCF10A rerep 11%, SW480 rerep -2%, KB-V1 cytotox 15µM*, HT1080-NT tox 8% and HT1080 IDH1KD tx 1%.
`Cc1cc(-c2ccc(C)c(S(=O)(=O)NCC3CCN(Cc4ccc(F)cc4)CC3)c2)on1` gave KB-3-1 cytotox inconclusive, MCF10A rerep 13%, SW480 rerep 2.9µM*, KB-V1 cytotox inactive, HT1080-NT tox inconclusive and HT1080 IDH1KD tx inconclusive.
`O=C(c1ccccc1)c1ccc(-c2ccc(O)cc2)cc1` gave KB-3-1 cytotox inconclusive, MCF10A rerep 23µM*, SW480 rerep 16µM*, KB-V1 cytotox inconclusive, HT1080-NT tox 18µM* and HT1080 IDH1KD tx inconclusive.
For O=C(Nc1ccc(Br)cc1)C1C2C=CC3(O2)C1C(=O)N(CCN1CCOCC1)C3C(=O)NC1CCCCC1 (centres undefined) the results were KB-3-1 cytotox inactive, MCF10A rerep -44%, SW480 rerep -25%, KB-V1 cytotox inactive, HT1080-NT tox 0% and HT1080 IDH1KD tx -7%.
COc1cc(C(=O)OCc2cc(=O)n3nc(C(C)C)sc3n2)cc(OC)c1OC was read as KB-3-1 cytotox inactive and KB-V1 cytotox inactive.
Cc1ccc(C=NCc2ccncc2)c(O)c1 was read as KB-3-1 cytotox inactive, MCF10A rerep inconclusive, SW480 rerep -19%, KB-V1 cytotox inactive, HT1080-NT tox 0% and HT1080 IDH1KD tx 18%.
For Cc1ccc(NC2=CC(=O)C(=O)c3ccccc32)cc1 the results were KB-3-1 cytotox inconclusive, MCF10A rerep inconclusive, SW480 rerep 5.8µM*, KB-V1 cytotox 16µM*, HT1080-NT tox 10µM* and HT1080 IDH1KD tx 6.3µM*.
